From PubChem BioAssay (EPA / NIEHS)
Active and inactive are the calls of the source. Rule for the calls: active = hit-call score of the fitted dose curve at least 0.9, where 1 is the maximum; inactive = score below 0.9.

Experiments:
[1] = read-out: Macrophage colony-stimulating factor (MCSF), CSF1 (gene 1435); experiment: BSK_hDFCGF_MCSF: BioMAP Diversity Plus: hDFCGF Assay for Macrophage colony-stimulating factor (MCSF) Biomarker Activity (AID 2283060); details: primary human foreskin fibroblasts; actives raise or lower the signal
In short: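 M-CSF levels read by ELISA at 24 h post-dosing in human skin fibroblasts. Parallel cultures stained with SRB assessed cytotoxicity at the same time point; response fitted in both directions against the DMSO baseline.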

[2] = BSK_hDFCGF_SRB: Viability Assessment in the BioMAP Diversity Plus: hDFCGF Assay (AID 2283061); details: primary human foreskin fibroblasts;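 note: cells exposed to compound for 24 h before the read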
In short: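 Viability was read as total protein: after 10% TCA fixation, wells were stained with 0.1% sulforhodamine B and read at 560 nm. Primary human foreskin fibroblasts were dosed for 24 h, with bidirectional fitting versus DMSO.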

[3] = read-out: TIMP metallopeptidase inhibitor 1 (TIMP1), TIMP1 (gene 7076); experiment: BSK_hDFCGF_TIMP1: BioMAP Diversity Plus: hDFCGF Assay for TIMP metallopeptidase inhibitor 1 (TIMP1) Biomarker Activity (AID 2283062); details: primary human foreskin fibroblasts; actives raise or lower the signal
In short: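 TIMP-1 measured by ELISA 24 h after chemical dosing of primary human skin fibroblasts, with gain or loss fitted relative to DMSO. Parallel SRB staining (560 nm) monitored overt cytotoxicity.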

[4] = read-out: Monokine induced gamma interferon (MIG), CXCL9 (gene 4283); experiment: BSK_hDFCGF_MIG: BioMAP Diversity Plus: hDFCGF Assay for Monokine induced gamma interferon (MIG) Biomarker Activity (AID 2283063); details: primary human foreskin fibroblasts; actives raise or lower the signal
In short: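 Human primary foreskin fibroblasts in the hDFCGF system, exposed to test chemical for 24 h; MIG measured by ELISA. Bidirectional curve fitting against DMSO negative control as activity baseline.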

[5] = read-out: Matrix Metallopeptidase 1 (MMP1), MMP1 (gene 4312); experiment: BSK_hDFCGF_MMP1: BioMAP Diversity Plus: hDFCGF Assay for Matrix Metallopeptidase 1 (MMP1) Biomarker Activity (AID 2283064); details: primary human foreskin fibroblasts; actives raise or lower the signal
In short: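 Primary human foreskin fibroblasts exposed to chemicals for 24 h; MMP1 measured by ELISA. Cytotoxicity tracked by SRB staining in parallel cultures; bidirectional fit relative to DMSO.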

[6] = read-out: Vascular cell adhesion molecule 1 (VCAM1), VCAM1 (gene 7412); experiment: BSK_hDFCGF_VCAM1: BioMAP Diversity Plus: hDFCGF Assay for Vascular cell adhesion molecule 1 (VCAM1) Biomarker Activity (AID 2283065); details: primary human foreskin fibroblasts; actives raise or lower the signal
In short: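 ELISA readout of VCAM-1 on human dermal fibroblast primary cultures, 24 h after chemical exposure. Gain or loss of signal fitted in both directions against DMSO baseline.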

[7] = read-out: Plasminogen activator inhibitor-1 (PAI1), SERPINE1 (gene 5054); experiment: BSK_hDFCGF_PAI1: BioMAP Diversity Plus: hDFCGF Assay for Plasminogen activator inhibitor-1 (PAI1) Biomarker Activity (AID 2283066); details: primary human foreskin fibroblasts; actives raise or lower the signal
In short: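 Human foreskin fibroblasts in the hDFCGF system were dosed with compound for 24 h; PAI-1 was quantified by ELISA. Bidirectional curve fitting used DMSO as negative control and baseline.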

[8] = read-out: Intercellular Adhesion Molecule 1 (ICAM1), ICAM1 (gene 3383); experiment: BSK_KF3CT_ICAM1: BioMAP Diversity Plus: KF3CT Assay for Intercellular Adhesion Molecule 1 (ICAM1) Biomarker Activity (AID 2283067); details: primary human keratinocytes with fibroblasts; actives raise or lower the signal
In short: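 Cell-surface ICAM-1 was measured by ELISA 24 h after dosing primary human skin keratinocytes co-cultured with fibroblasts. Parallel SRB staining tracked overt cytotoxicity. Gain or loss of signal was fitted relative to DMSO.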

[9] = read-out: Interferon-gamma inducible Protein 10 (IP10), CXCL10 (gene 3627); experiment: BSK_KF3CT_IP10: BioMAP Diversity Plus: KF3CT Assay for Interferon-gamma inducible Protein 10 (IP10) Biomarker Activity (AID 2283068); details: primary human keratinocytes with fibroblasts; actives raise or lower the signal
In short: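 In a primary skin co-culture of keratinocytes and fibroblasts, IP-10 is quantified by ELISA at 24 h after dosing. SRB staining of parallel wells monitors overt toxicity. Curves are fitted both directions against DMSO.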

[10] = BSK_KF3CT_SRB: Viability Assessment in the BioMAP Diversity Plus: KF3CT Assay (AID 2283069); details: primary human keratinocytes with fibroblasts;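 note: total protein by sulforhodamine B staining as a cytotoxicity measure; read 24 h after compound addition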
In short: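 Human keratinocyte and foreskin fibroblast co-culture exposed to chemical for 24 h. Total protein measured in parallel cultures by 0.1% sulforhodamine B staining after 10% TCA fixation, read at 560 nm; bidirectional fit relative to DMSO.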

[11] = read-out: Interleukin-1 alpha (IL1a), IL1A (gene 3552); experiment: BSK_KF3CT_IL1a: BioMAP Diversity Plus: KF3CT Assay for Interleukin-1 alpha (IL1a) Biomarker Activity (AID 2283070); details: primary human keratinocytes with fibroblasts; actives raise or lower the signal
In short: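 Primary human keratinocyte plus foreskin fibroblast co-culture, dosed and measured at 24 h in 96-well plates. IL-1a level quantified by ELISA; bidirectional fit relative to DMSO.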

[12] = read-out: TIMP metallopeptidase inhibitor 2 (TIMP2), TIMP2 (gene 7077); experiment: BSK_KF3CT_TIMP2: BioMAP Diversity Plus: KF3CT Assay for TIMP metallopeptidase inhibitor 2 (TIMP2) Biomarker Activity (AID 2283071); details: primary human keratinocytes with fibroblasts; actives raise or lower the signal
In short: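 Human primary keratinocyte/foreskin fibroblast co-culture dosed with chemical and sampled at 24 h. TIMP-2 levels quantified by ELISA; bidirectional fitting against DMSO negative control as baseline.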

[13] = read-out: Transforming growth factor beta 1 (TGFb1), TGFB1 (gene 7040); experiment: BSK_KF3CT_TGFb1: BioMAP Diversity Plus: KF3CT Assay for Transforming growth factor beta 1 (TGFb1) Biomarker Activity (AID 2283072); details: primary human keratinocytes with fibroblasts; actives raise or lower the signal
In short: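 Human keratinocyte plus foreskin fibroblast primary co-culture, dosed with chemical for 24 h. TGF-b1 quantified by ELISA. Activity fitted bidirectionally against DMSO negative control as baseline.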

[14] = read-out: C-C motif chemokine 2 (Homo sapiens) (UniProt P13500); experiment: BSK_KF3CT_MCP1: BioMAP Diversity Plus: KF3CT Assay for Monocyte Chemoattractant Protein 1 (MCP1/CCL2) Biomarker Activity (AID 2283073); details: primary human keratinocytes with fibroblasts; actives raise or lower the signal
In short: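 ELISA read-out of MCP-1, 24 h post-dose, in primary human skin keratinocytes co-cultured with fibroblasts. Parallel SRB staining monitors cytotoxicity; changes fitted both directions relative to DMSO.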

[15] = read-out: Matrix Metallopeptidase 9 (MMP9), MMP9 (gene 4318); experiment: BSK_KF3CT_MMP9: BioMAP Diversity Plus: KF3CT Assay for Matrix Metallopeptidase 9 (MMP9) Biomarker Activity (AID 2283074); details: primary human keratinocytes with fibroblasts; actives raise or lower the signal
In short: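 Human keratinocyte and foreskin fibroblast co-culture exposed to chemicals for 24 h; MMP9 biomarker measured by ELISA, bidirectional fitting relative to DMSO; cytotoxicity tracked by SRB total protein staining in parallel cultures.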

[16] = read-out: urokinase plasminogen activator (uPA), PLAU (gene 5328); experiment: BSK_KF3CT_uPA: BioMAP Diversity Plus: KF3CT Assay for urokinase plasminogen activator (uPA) Biomarker Activity (AID 2283075); details: primary human keratinocytes with fibroblasts; actives raise or lower the signal
In short: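 Primary human keratinocyte/foreskin fibroblast co-culture exposed to chemical; uPA measured by ELISA at 24 h. Bidirectional fit versus DMSO, with parallel SRB total-protein staining for cytotoxicity.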

[17] = read-out: CD40, CD40 (gene 958); experiment: BSK_LPS_CD40: BioMAP Diversity Plus: LPS Assay for CD40 Biomarker Activity (AID 2283076); details: primary human HUVEC with PBMC; actives raise or lower the signal
In short: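 In the LPS system of human endothelial cells with peripheral blood mononuclear cells, CD40 levels were read by ELISA 24 h post-treatment. Signal changes in either direction were fitted against the DMSO baseline, with parallel SRB protein staining.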

[18] = read-out: E-selectin (Homo sapiens) (UniProt P16581); experiment: BSK_LPS_Eselectin: BioMAP Diversity Plus: LPS Assay for Eselectin Biomarker Activity (AID 2283077); details: primary human HUVEC with PBMC; actives raise or lower the signal
In short: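 E-selectin ELISA on LPS-stimulated endothelial cell/PBMC co-cultures, read 24 h post-treatment; gains and losses fitted against DMSO. Parallel SRB staining (0.1% SRB after 10% TCA fixation, 560 nm) flags overt cytotoxicity.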

[19] = read-out: Interleukin-8 (IL8), CXCL8 (gene 3576); experiment: BSK_LPS_IL8: BioMAP Diversity Plus: LPS Assay for Interleukin-8 (IL8) Biomarker Activity (AID 2283078); details: primary human HUVEC with PBMC; actives raise or lower the signal
In short: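 ELISA read-out of IL-8 after 24 h chemical treatment of LPS-activated endothelial/PBMC human primary co-cultures. Changes either up or down relative to DMSO; overt cytotoxicity checked by sulforhodamine B staining in parallel wells.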

[20] = BSK_LPS_SRB: Viability Assessment in the BioMAP Diversity Plus: LPS Assay (AID 2283079); details: primary human HUVEC with PBMC;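 note: total protein by sulforhodamine B absorbance as a cytotoxicity measure; measured one day after compound addition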
In short: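 SRB viability endpoint: cells fixed with 10% TCA, stained with 0.1% SRB, read at 560 nm, 24 h post-dose. HUVEC/PBMC co-culture; signal change in either direction scored relative to DMSO.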

Measured: AC50

E-selectin (Homo sapiens), sequence (P16581 whole entry, looked up): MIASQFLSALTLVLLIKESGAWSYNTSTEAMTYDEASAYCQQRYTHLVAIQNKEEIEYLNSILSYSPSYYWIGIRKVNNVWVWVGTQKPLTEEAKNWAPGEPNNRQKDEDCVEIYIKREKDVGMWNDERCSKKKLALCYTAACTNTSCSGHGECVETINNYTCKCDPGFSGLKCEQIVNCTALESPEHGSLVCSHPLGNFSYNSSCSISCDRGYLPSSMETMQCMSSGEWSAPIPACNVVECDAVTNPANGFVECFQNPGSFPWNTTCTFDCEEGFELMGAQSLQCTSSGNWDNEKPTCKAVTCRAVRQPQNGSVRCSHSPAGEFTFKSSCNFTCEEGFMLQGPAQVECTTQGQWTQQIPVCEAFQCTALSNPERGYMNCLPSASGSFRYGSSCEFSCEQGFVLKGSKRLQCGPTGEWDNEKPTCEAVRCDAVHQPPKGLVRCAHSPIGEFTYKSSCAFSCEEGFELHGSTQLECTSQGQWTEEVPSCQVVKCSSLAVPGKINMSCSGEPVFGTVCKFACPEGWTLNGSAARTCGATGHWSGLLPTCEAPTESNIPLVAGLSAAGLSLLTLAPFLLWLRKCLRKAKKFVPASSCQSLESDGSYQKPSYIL

O=C(O)c1cc(Oc2ccc(C(F)(F)F)cc2Cl)ccc1[N+](=O)[O-]
inactive: all assays above

CC(=NC#N)N(C)Cc1ccc(Cl)nc1
inactive: all assays above

Cc1cc(C2CC2)nc(Nc2ccccc2)n1
active: [9] 20 µM | [17] 14.8 µM | [20] 24.7 µM
inactive: all other assays above

COc1ccc(C(=CC(=O)N2CCOCC2)c2ccc(Cl)cc2)cc1OC
active: [7] 7.96 µM | [17] 14.1 µM | [18] 10.3 µM
inactive: all other assays above

CSc1nc(NC(C)C)nc(NC(C)C)n1
inactive: all assays above

C#CC(C)(C)NC(=O)c1cc(Cl)cc(Cl)c1
inactive: all assays above
